Assay [1] can be described thus: qHTS assay for small molecules that induce genotoxicity in human embryonic kidney cells expressing luciferase-tagged ATAD5 (AID 651632). Further: on the % scale 0 is the no-effect control and ±100 the full control effect; nearly all actives have a fitted effect of over 15% in size. The gist of the method:
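Quantitative HTS in HEK293T expressing luciferase-tagged ATAD5, whose levels rise upon DNA damage. Exposure ran 16 hr at 37C and 5% CO2, with luminescence read 30 min after Amplite addition at room temperature.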
(In general: In qHTS, concentration-response curves come from the screen itself.)

The nature of assay [2]: qHTS assay for small molecules that induce genotoxicity in human embryonic kidney cells expressing luciferase-tagged ATAD5 - cell viability (AID 651634; calls by dose curve; further: nearly all actives have a fitted effect of over 25% in size; further: potency means the concentration at half of the fitted maximal effect). The method in brief: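 After 15.5 hr incubation with compound at 37C, 5% CO2, HEK293T ATAD5-luciferase cells received CellTiter-Fluor reagent; fluorescence intensity was quantified following 30 min at 37C.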
Assay [3] can be described thus: qHTS assay to test for compound auto fluorescence at 590 nm (red) in HepG2 cells (AID 720674). Further: on the % scale 0 is the no-effect control and ±100 the full control effect. The method in brief:
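We screened compounds on adherent HepG2 cells, incubating them for an hour at 37 C in 5% CO2 before reading emission at 590 nm under 540 nm excitation; values reflect equivalence to Rose Bengal sodium fluorescence.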

Assay [4] can be described thus: qHTS assay to test for compound auto fluorescence at 460 nm (blue) in HEK293 cells (AID 720678). Further: on the % scale 0 is the no-effect control and ±100 the full control effect. The gist of the method:
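HEK293 cells (2,000/well, medium with 10% dialyzed FBS) attached 4-5 hr, then exposed to compound overnight at 37C, 5% CO2. Blue fluorescence read at 405/460 nm, with triamterene as reference fluorophore.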

Assay [5] can be described thus: qHTS assay to test for compound auto fluorescence at 590 nm (red) in HEK293 cells (AID 720679). Further: on the % scale 0 is the no-effect control and ±100 the full control effect. The gist of the method:
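HEK293 cells (2,000/well, 10% dialyzed FBS) attached 4-5 hr, then dosed with compound or DMSO and incubated overnight at 37C, 5% CO2. Red fluorescence read at 540/590 nm, Rose Bengal sodium as reference fluorophore.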

Assay [6] in a line: qHTS assay to test for compound auto fluorescence at 535 nm (green) in HEK293 cells (AID 720680). Further: on the % scale 0 is the no-effect control and ±100 the full control effect.
The nature of assay [7]: qHTS assay to test for compound auto fluorescence at 460 nm (blue) in HEK293 cell free culture (AID 720681). Further: on the % scale 0 is the no-effect control and ±100 the full control effect. The method in brief:
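Blue fluorescence (Ex 405/Em 460 nm, triamterene-equivalent) was read immediately after pin transfer of compound or DMSO into medium (DMEM, 10% FBS) without cells.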

Assay [8] in a line: qHTS assay to test for compound auto fluorescence at 535 nm (green) in HEK293 cell free culture (AID 720682). Further: on the % scale 0 is the no-effect control and ±100 the full control effect. The method in brief: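 DMEM + 10% FBS, cell-free; cpd or DMSO pinned in; Ex485/Em535 read; output as fluorescein-equivalent signal.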
The nature of assay [9]: qHTS assay to test for compound auto fluorescence at 590 nm (red) in HEK293 cell free culture (AID 720683). Further: on the % scale 0 is the no-effect control and ±100 the full control effect. The method in brief: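 Red-channel autofluorescence of compounds in culture medium (DMEM, 10% FBS), no cells, measured at 540/590 nm. Rose Bengal sodium is the reference fluorophore for equivalence.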
Assay [10] is described as follows: qHTS assay to test for compound auto fluorescence at 590 nm (red) in HepG2 cell free culture (AID 720684). Further: on the % scale 0 is the no-effect control and ±100 the full control effect. The gist of the method: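 Cell-free; medium MEM + 10% FBS; compound or DMSO added by pintool; read Ex 540/Em 590 nm; Rose Bengal sodium as red reference fluorophore.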
A short description of assay [11]: qHTS assay to test for compound auto fluorescence at 460 nm (blue) in HepG2 cell free culture (AID 720685). Further: on the % scale 0 is the no-effect control and ±100 the full control effect. The method in brief: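 Cell-free plates of MEM plus 10% FBS received 23 nL compound or DMSO vehicle; blue-channel (405/460 nm) intensity scored against triamterene as reference fluorophore.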
Assay [12] in a line: qHTS assay to test for compound auto fluorescence at 535 nm (green) in HepG2 cell free culture (AID 720686). Further: on the % scale 0 is the no-effect control and ±100 the full control effect.
Assay [13] in a line: qHTS assay to test for compound auto fluorescence at 460 nm (blue) in HepG2 cells (AID 720687). Further: on the % scale 0 is the no-effect control and ±100 the full control effect. The method in brief: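 Blue-channel autofluorescence (Ex/Em 405/460 nm, triamterene-equivalent) was measured after 1 hr compound exposure at 37 C, 5% CO2. Cells were HepG2, plated overnight at 37 C in MEM plus 10% FBS.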
In assay [14] the target is Glucocorticoid receptor (Homo sapiens) (UniProt P04150). Kind of assay: qHTS assay to identify small molecule agonists of the glucocorticoid receptor (GR) signaling pathway (AID 720691; active means well fitted activation curve with a large enough effect in the signal ratio in the repeat runs, not every such curve was filed as active; the % refers to the signal ratio; further: on the % scale 0 is the no-effect control and ±100 the full control effect). The gist of the method:
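Cells: GR-bla HeLa, endogenous GR with stably integrated GRE-beta-lactamase reporter. Treatment 18 h, 37 C, compounds delivered in DMSO. Detection via LiveBLAzer B/G FRET substrate, 2 h RT, fluorescence intensity.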

Assay [15] in a line: qHTS assay for small molecule agonists of the p53 signaling pathway - cell viability (AID 651633; calls by dose curve; further: potency means the concentration at half of the fitted maximal effect; nearly all actives have a fitted effect of over 30% in size). The method in brief: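 Viability counter-read: CellTiter-Glo luminescence (30 min, room temperature) in the same p53RE-bla plates. These plates had been exposed to compounds for 16 h at 37 C.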
Assay [16] is described as follows: qHTS assay for small molecule disruptors of the mitochondrial membrane potential - cell viability (AID 720634; calls by dose curve;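 further: human HepG2 liver cancer cells; series mostly up to about 83 µM; on the % scale 0 is the no-effect control and ±100 the full control effect; nearly all actives have a fitted effect of over 20% in size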). The method in brief:
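ATP-based luminescent viability readout (CellTiter-Glo, 30 min, room temperature) in HepG2 cells multiplexed with the m-MPI membrane potential dye; compound exposure lasted 1 hr at 37 C.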

Assay [17] in a line: qHTS assay for small molecule disruptors of the mitochondrial membrane potential (AID 720635). Further: potency means the concentration at half of the fitted maximal effect. The gist of the method: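 Mitochondrial membrane potential tracked with Mito-MPS dye, red aggregates (ex 540/em 590 nm) against green monomers (ex 490/em 535 nm). Compound treatment 1 hr at 37C, dye 30 min in HepG2.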
The nature of assay [18]: qHTS assay to test for compound auto fluorescence at 535 nm (green) in HepG2 cells (AID 720675). Further: on the % scale 0 is the no-effect control and ±100 the full control effect.
Assay [19] concerns the target Glucocorticoid receptor (Homo sapiens) (UniProt P04150). The experiment in a line: qHTS assay to identify small molecule antagonists of the glucocorticoid receptor (GR) signaling pathway (AID 720692; active means well fitted inhibition curve with a large enough effect in the signal ratio in the repeat runs, not every such curve was filed as active; the % refers to the signal ratio; further: on the % scale 0 is the no-effect control and ±100 the full control effect). The gist of the method: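 Quantitative HTS in antagonist format: HeLa cells expressing endogenous GR and a stably integrated GRE-bla reporter, stimulated with 5 nM dexamethasone (final) alongside test compounds for 18 h.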

Values without a mark were called inactive. Records with an inconclusive call do not appear. Active and inactive are the calls of the source. Unless noted, the call rests on the fitted dose curve; in most records, active means well fitted curve in the direction sought with a large enough effect in the repeat runs; inconclusive means weak or mixed curves; inactive means no such curve, though single readings can be large; an effect the other way counts as inactive or inconclusive.

Chain of Glucocorticoid receptor (Homo sapiens) (P04150 whole entry, looked up): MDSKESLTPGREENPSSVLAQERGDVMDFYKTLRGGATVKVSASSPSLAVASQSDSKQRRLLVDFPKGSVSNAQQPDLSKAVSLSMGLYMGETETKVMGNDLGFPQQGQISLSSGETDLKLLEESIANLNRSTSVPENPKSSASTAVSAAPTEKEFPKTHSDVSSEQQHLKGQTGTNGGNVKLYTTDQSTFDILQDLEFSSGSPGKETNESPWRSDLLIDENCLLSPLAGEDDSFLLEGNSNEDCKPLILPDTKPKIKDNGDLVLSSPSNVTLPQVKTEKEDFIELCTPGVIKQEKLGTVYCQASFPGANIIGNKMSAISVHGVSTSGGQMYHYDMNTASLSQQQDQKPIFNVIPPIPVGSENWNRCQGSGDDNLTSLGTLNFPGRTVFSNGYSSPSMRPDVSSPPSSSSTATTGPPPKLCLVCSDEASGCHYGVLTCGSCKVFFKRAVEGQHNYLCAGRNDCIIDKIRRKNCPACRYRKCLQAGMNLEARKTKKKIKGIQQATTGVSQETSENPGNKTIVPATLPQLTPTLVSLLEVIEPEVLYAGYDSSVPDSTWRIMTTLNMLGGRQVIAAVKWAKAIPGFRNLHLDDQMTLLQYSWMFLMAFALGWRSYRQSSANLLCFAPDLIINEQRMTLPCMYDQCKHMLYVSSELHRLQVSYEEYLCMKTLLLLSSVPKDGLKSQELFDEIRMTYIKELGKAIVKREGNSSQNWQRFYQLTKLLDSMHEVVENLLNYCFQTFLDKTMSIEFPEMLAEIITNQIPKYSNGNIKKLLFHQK

As for `NC(=O)N(O)[C@@H]1C=C[C@H](Oc2cccc(Oc3ccc(F)cc3)c2)C1`, the Potency result in assay [1], in [2], in assay [4], in [7], in assay [11] and in [13] was “inactive” in each case. Also, in assay [14], the Potency entry is “inactive”. The molecule was classed as inactive in assay [3], in [5], in [6], in [8], in assay [9] and in [10]. Besides, the molecule was called inactive in [12].

Take `COc1cc2c(N3CCN(C(=O)Nc4ccc(OC(C)C)cc4)CC3)ncnc2cc1OCCCN1CCCCC1`: the Potency in assay [15] is 5.31 µM (active); in assay [2], 29.8 µM (active); in assay [17], 26.6 µM (active). The Potency result in assay [16], in [4], in [7], in [11], in assay [13] and in [14] was “inactive” in each case. For the same molecule, the call in assay [3], in assay [18], in assay [5], in assay [6], in assay [8] and in assay [9] was inactive. The outcome in assay [10] and in [12] was inactive.

As for `[O]=[Bi]`, the activation in assay [1] was 1.52% [at 8.08 µM]; in assay [14], 0.026% [at 6.9 µM]. For the same molecule, the activity, negative = cytotoxicity in assay [2] was 17.3% [at 8.08 µM]. Further, in assay [16], the activity change, negative = cytotoxicity is 7.5% [at 8.08 µM]. In assay [17], the ratio activity, negative = MMP loss was 14.9% [at 8.08 µM]. The fluorescence, relative to Rose Bengal in [3] is -0.152% [at 3.72 µM]. Also, in assay [4], the fluorescence, % of triamterene was -0.117% [at 3.72 µM]. Further, the fluorescence, % of fluorescent control in [5] is 0.261% [at 3.72 µM]; in assay [7], -0.0523% [at 3.72 µM]; in assay [9] it was -0.241% [at 3.72 µM]; in assay [11], -0.119% [at 3.72 µM]; in assay [13], -0.0256% [at 3.72 µM]. The fluorescence, % of fluorescein in assay [6] is -0.0925% [at 3.72 µM]. In [8], the activity change is -0.0025% [at 3.72 µM]. In addition, the fluorescence, % of Rose Bengal in assay [10] was -0.0278% [at 3.72 µM]. The fluorescence, % of fluorescein control in [12] was -0.0086% [at 3.72 µM]. The activity change, negative = inhibition in assay [19] was -10.6% [at 7.04 µM].

As for `CC1C2CC(CC2C2CCCC(O)C2)C1(C)C` (centres undefined), the Potency result in [1], in assay [2], in [4], in assay [7], in assay [11] and in [13] was “inactive” throughout. The Potency in assay [17] is 27.3 µM (active). Also, the outcome in [3], in assay [8], in [9], in assay [10] and in assay [12] was inactive.

Regarding `Cc1ccc(S(=O)(=O)NC2CCCCC2)cc1`, the Potency entry in assay [1], in assay [4], in assay [7], in [11], in assay [13] and in assay [14] was “inactive” throughout. In addition, the Potency result in assay [19] is “inactive”. In addition, the Potency in [17] is 21.5 µM (active). Also, the molecule was classed as inactive in assay [3], in [5], in [6], in assay [8], in assay [9] and in [12].

Turning to `O=C(Nc1ccccc1)Nc1ccccc1`, the Potency entry in [1], in assay [2], in [4], in [7], in assay [11] and in [13] was “inactive” in each case. Further, the Potency in [17] is 1.73 µM (active). Besides, the molecule was called inactive in assay [3], in assay [18], in assay [5], in assay [6], in [8] and in [10]. Further, the call in assay [12] was inactive.

Regarding `CCCCCCCCCCCCCCC[C@H](O)[C@@H](N)CO`, the Potency result in assay [1], in [2], in assay [16], in assay [4], in [7] and in assay [11] was “inactive” each time. Further, the Potency result in assay [13] and in [14] was “inactive” throughout. For the same molecule, the result in [3], in assay [5], in [6], in assay [8], in [9] and in [10] was inactive. Also, the outcome in assay [12] was inactive.

On to `CC1=CC(O)CC(C)(C)C1` (centres undefined), for which the Potency result in [1], in assay [2], in assay [16], in assay [4], in [7] and in assay [11] was “inactive” each time. Further, the Potency entry in assay [13], in assay [14] and in [19] was “inactive” in each case. The result in [3], in [5], in [6], in assay [8], in [9] and in [10] was inactive. Further, the molecule was classed as inactive in assay [12].

(Values after PubChem BioAssay (Tox21).)
